According to PubChem BioAssay (Tox21):
“And” between values parts separate entries of the source, which are not always exact repeats. Equal entries are not always repeated. Where a structure was tested more than once in an assay, its records may differ in their call. The source made the active and inactive calls. A call without a number means that no potency is given here. Unless noted, calls follow the shape of the dose curve; as a rule, active = well fitted curve in the direction sought with a large enough effect in the repeat runs; inconclusive = weak or mixed curves; inactive = no such curve, though single readings can be large; an effect the other way counts as inactive or inconclusive.

Columns and labels:
[1] = test system: thyroid hormone receptor (rat, GH3 cells); assay: qHTS assay to identify small molecule agonists of the thyroid receptor (TR) signaling pathway (AID 743066; calls by dose curve)
[2] = molecular target: Estrogen receptor (Homo sapiens) (UniProt P03372); assay: qHTS assay to identify small molecule antagonists of the estrogen receptor alpha (ER-alpha) signaling pathway (AID 743069; active = well fitted curve in the direction sought with a large enough effect in the signal ratio in the repeat runs, not every such curve was filed as active; inconclusive = weak or mixed curves, or effect the other way; inactive = no such curve, though single readings can be large or run the other way; the % refers to the signal ratio; also: potency is read from the fitted curve at half-maximal effect)
Estrogen receptor (Homo sapiens), sequence (P03372 whole entry, looked up): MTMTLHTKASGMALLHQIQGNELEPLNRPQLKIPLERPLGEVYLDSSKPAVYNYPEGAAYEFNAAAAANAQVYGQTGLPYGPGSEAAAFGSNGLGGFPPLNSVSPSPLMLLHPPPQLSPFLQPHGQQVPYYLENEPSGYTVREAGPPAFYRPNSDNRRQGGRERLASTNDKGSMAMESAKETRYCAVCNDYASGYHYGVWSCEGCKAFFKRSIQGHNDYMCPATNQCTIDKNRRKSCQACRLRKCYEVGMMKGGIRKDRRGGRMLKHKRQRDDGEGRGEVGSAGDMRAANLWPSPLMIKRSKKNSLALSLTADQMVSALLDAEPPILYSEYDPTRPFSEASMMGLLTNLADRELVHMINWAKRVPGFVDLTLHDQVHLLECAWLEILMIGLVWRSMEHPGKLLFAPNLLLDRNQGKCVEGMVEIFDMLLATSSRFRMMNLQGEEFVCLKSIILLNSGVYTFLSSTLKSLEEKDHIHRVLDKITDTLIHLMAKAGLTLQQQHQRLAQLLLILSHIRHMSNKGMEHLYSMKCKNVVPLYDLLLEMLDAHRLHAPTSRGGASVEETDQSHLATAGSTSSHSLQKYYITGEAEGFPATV
Outline: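 Antagonist mode: compounds in DMSO were co-added with 17beta-estradiol to ER-alpha-bla HEK293 cells (2% charcoal-stripped serum) and left 18 h at 37C. Reporter inhibition was measured as FRET fluorescence after 2 h LiveBLAzer substrate at room temperature.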

[3] = qHTS assay to identify small molecule antagonists of the estrogen receptor alpha (ER-alpha) signaling pathway - cell viability counter screen (AID 743074; calls by dose curve;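 also: HEK293 cells carrying ER-alpha-UAS-bla reporter stimulated with 17beta-estradiol; nearly all actives have a fitted effect of over 45% in size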)
[4] = molecular target: Estrogen receptor (Homo sapiens) (UniProt P03372); assay: qHTS assay to identify small molecule agonists of the estrogen receptor alpha (ER-alpha) signaling pathway (AID 743075; calls by dose curve;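 also: HEK293 GripTite cells with ER-alpha and UAS-driven beta-lactamase reporter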; also: potency is read from the fitted curve at half-maximal effect)
[5] = molecular target: Estrogen receptor (Homo sapiens) (UniProt P03372); assay: qHTS assay to identify small molecule agonists of the estrogen receptor alpha (ER-alpha) signaling pathway using the BG1 cell line (AID 743079); also: nearly all actives have a fitted effect of over 20% in size; also: potency is read from the fitted curve at half-maximal effect
[6] = qHTS assay to identify small molecule antagonists of the estrogen receptor alpha (ER-alpha) signaling pathway using the BG1 cell line (AID 743080; calls by dose curve;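 also: BG1 cells stimulated with 17beta-estradiol alongside compound; nearly all actives have a fitted effect of over 25% in size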; also: potency is read from the fitted curve at half-maximal effect)
Outline: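 BG1-Luc-4E2 cells (endogenous full-length ER-alpha, 4xERE luciferase) hormone-starved 5 days in charcoal-stripped FBS, plated 4,000/well for 24 h, then compound plus 17beta-estradiol for 21.5 h at 37 C; ONE-Glo luminescence read.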

[7] = qHTS assay to identify small molecule antagonists of the estrogen receptor alpha (ER-alpha) signaling pathway using the BG1 cell line - cell viability counter screen (AID 743081);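 also: compound given together with 17beta-estradiol as the ER stimulus; nearly all actives have a fitted effect of over 45% in size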; also: potency is read from the fitted curve at half-maximal effect
Aromatase (Homo sapiens) = Aromatase (Homo sapiens) (UniProt P11511); assay: qHTS assay to identify aromatase inhibitors (AID 743083); also: nearly all actives have a fitted effect of over 55% in size; also: potency is read from the fitted curve at half-maximal effect
Aromatase (Homo sapiens), sequence (P11511 whole entry, looked up): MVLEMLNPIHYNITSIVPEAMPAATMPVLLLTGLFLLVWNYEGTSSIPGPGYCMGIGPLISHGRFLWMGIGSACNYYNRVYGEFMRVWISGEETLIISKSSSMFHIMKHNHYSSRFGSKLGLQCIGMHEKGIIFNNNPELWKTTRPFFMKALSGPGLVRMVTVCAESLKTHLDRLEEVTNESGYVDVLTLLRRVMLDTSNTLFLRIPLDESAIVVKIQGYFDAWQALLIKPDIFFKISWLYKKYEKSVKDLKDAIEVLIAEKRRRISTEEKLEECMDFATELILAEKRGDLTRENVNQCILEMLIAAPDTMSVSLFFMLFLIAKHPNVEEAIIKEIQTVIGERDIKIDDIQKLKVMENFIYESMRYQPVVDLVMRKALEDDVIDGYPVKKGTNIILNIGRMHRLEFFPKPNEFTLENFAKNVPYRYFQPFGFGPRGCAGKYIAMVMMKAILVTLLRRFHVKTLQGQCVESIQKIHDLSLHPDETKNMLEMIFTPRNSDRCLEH

[8] = qHTS assay to identify aromatase inhibitors - cell viability counter screen (AID 743084);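 also: cells stimulated with testosterone during compound exposure; nearly all actives have a fitted effect of over 55% in size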; also: potency is read from the fitted curve at half-maximal effect

Compound | Potency [1] | Potency [2] | Potency [3] | Potency [4] | Potency [5] | Potency [6] | Potency [7] | Potency (Aromatase (Homo sapiens)) | Potency [8]
CC(C)COC(=O)COc1cc(Cl)c(Cl)cc1Cl | inactive | inactive | inactive | inactive | inactive | inactive | inactive | inactive | inactive
CC(C)CC(O)CC(C)C | inactive | inactive | inactive | inactive | inactive | inactive | inactive | inactive | inactive
C[C@@H]1C[C@H]2[C@@H]3CCC4=CC(=O)C=C[C@]4(C)[C@@]3(F)[C@@H](O)C[C@]2(C)[C@@]1(O)C(=O)COP(=O)(O)O | inactive | – | inactive | inactive | – | – | inactive | inactive | inactive
CCOCCC(=O)OCC | inactive | inactive | inactive | inactive | inactive | inactive | inactive | inactive | inactive
CC1CCc2nccnc21 (centres undefined) | inactive | inactive | inactive | inactive | inactive | inactive | inactive | inactive | inactive
CC/C=C\C/C=C\C/C=C\CCCCCCCC(=O)OCC | inactive | – | inactive | – | – | – | inactive | – | –
O=C(c1ccccc1)C1CCC1 | inactive | inactive | inactive | inactive | inactive | inactive | inactive | inactive | inactive
C=C(C)c1ccccc1 | inactive | – | inactive | – | – | – | inactive | – | –
COc1ccc(C(=O)NCc2ccc(OCCN(C)C)cc2)cc1OC | inactive | inactive | inactive | inactive | inactive | – | inactive | inactive | inactive
CCOC(=O)c1c(N)sc2c1CCN(Cc1ccccc1)C2 | inactive | inactive | inactive | inactive | – | – | – | inactive | inactive
Oc1ccc2c(c1)Cc1ccccc1-2 | inactive | – | inactive | 24.5 µM [activator] (active) | 13.7 µM (active) | – | inactive | inactive | inactive
CCCCCCCCCCCCCOS(=O)(=O)O | inactive | – | inactive | – | – | – | inactive | inactive | inactive
CC(=O)C(=O)CC(C)C | inactive | inactive | inactive | inactive | 34.2 µM (active) | inactive | inactive | inactive | inactive
ClC1=C(Cl)C1(Cl)Cl | inactive | inactive | inactive | inactive | inactive | inactive | inactive | inactive | inactive
CCCCCCCCCCCC(=O)OCC(O)CO (centres undefined) | inactive | inactive | inactive | inactive | inactive | inactive | inactive | inactive | inactive
COc1cc(S(=O)(=O)Nc2ccccc2)c(OC)cc1N | inactive | inactive | – | inactive | inactive | inactive | inactive | inactive | inactive
CSCC[C@H](NC(=O)[C@H](Cc1c[nH]c2ccccc12)NC(=O)CCNC(=O)OC(C)(C)C)C(=O)N[C@@H](CC(=O)O)C(=O)N[C@@H](Cc1ccccc1)C(N)=O | – | inactive | inactive | inactive | inactive | inactive | – | inactive | inactive
CCN(CC)C(=O)N1CCN(C)CC1 | – | – | inactive | – | – | – | inactive | inactive | inactive
O=C1[C@@H]2[C@H]3CC[C@H](C3)[C@@H]2C(=O)N1CCCCN1CCN(c2ncccn2)CC1 | – | inactive | inactive | inactive | inactive | inactive | inactive | inactive | inactive
CCN(CC)CCOC(=O)C(c1ccccc1)c1ccccc1 | inactive | – | – | – | – | – | inactive | inactive | inactive
CCOC(=O)C(C)O (centres undefined) | – | inactive | inactive | inactive | inactive | inactive | – | inactive | inactive
CSSc1ccoc1C | inactive | – | inactive | – | – | – | inactive | inactive | inactive
O=C(O)CCCc1c[nH]c2ccccc12 | inactive | – | inactive | – | – | – | inactive | inactive | inactive
O=C1OC[C@H](Cc2cccc(O)c2)[C@H]1Cc1cccc(O)c1 | inactive | – | inactive | – | – | – | inactive | inactive | inactive
CC(C)(C(=O)c1cccnc1)c1cccnc1 | – | inactive | inactive | inactive | inactive | inactive | inactive | inactive | inactive
CCCCCCC(CO)CCCC (centres undefined) | inactive | – | inactive | – | – | – | inactive | inactive | inactive
CCCCCc1ccco1 | inactive | – | inactive | – | – | – | inactive | inactive | inactive

Compound | Potency [1] | Potency [2] | Potency [3] | Potency [4] | Potency [5] | Potency [6] | Potency [7] | Potency (Aromatase (Homo sapiens)) | Potency [8]
FC(F)(F)C(F)(F)C(F)(F)C(F)(F)CCI | – | inactive | inactive | inactive | 27.9 µM (active) | inactive | inactive | inactive | inactive
O=C(O)CCC(=O)c1ccc(-c2ccccc2)cc1 | – | – | inactive | – | – | – | inactive | inactive | inactive
O=S(=O)(O)CO | inactive | – | inactive | – | – | – | inactive | inactive | inactive
CC(C)OC(=O)c1ccccc1C(=O)OC(C)C | – | inactive | – | inactive | inactive | inactive | inactive | inactive | inactive
CC(CO)(CO)C(=O)O | – | inactive | inactive | inactive | inactive | inactive | inactive | inactive | inactive
O=S(=O)(Cl)c1c(Cl)cccc1Cl | – | inactive | inactive | inactive | inactive | inactive | inactive | inactive | inactive
Nc1ccn([C@H]2CS[C@@H](CO)O2)c(=O)n1 | – | – | inactive | – | – | – | inactive | inactive | inactive
CCCCCCCCCCCSCC(=O)O | – | 54.9 µM [inconclusive] (active) | inactive | inactive | – | inactive | inactive | inactive | inactive
O[C@@H](CNC[C@H](O)[C@H]1CCc2cc(F)ccc2O1)[C@@H]1CCc2cc(F)ccc2O1 | – | 26.8 µM [inconclusive] (active) | inactive | inactive | inactive | inactive | – | 33.5 µM (active) | –
CCCCCC | inactive | – | inactive | – | – | – | inactive | inactive | inactive
C[C@@H]1[C@H](O)[C@@H](C)/C=C/C=C\C=C\C=C\C=C\C=C\C=C\[C@H](O[C@@H]2O[C@H](C)[C@@H](O)[C@H](N)[C@@H]2O)C[C@@H]2O[C@](O)(C[C@@H](O)C[C@@H](O)[C@H](O)CC[C@@H](O)C[C@@H](O)CC(=O)O[C@H]1C)C[C@H](O)[C@H]2C(=O)O (stereo in doubt) | – | inactive | inactive | inactive | inactive | inactive | inactive | inactive | inactive and 34.4 µM (active)
CNCc1ccc(NC(=O)c2c[nH]c3c2C(=O)CCC3)cc1 | inactive | – | inactive | – | – | – | inactive | inactive | inactive
CC[C@@H](CO)NCCN[C@@H](CC)CO | – | – | inactive | – | – | – | inactive | inactive | inactive
O=C(O)c1cc(Cl)cc(Cl)c1O | inactive | – | inactive | – | – | – | inactive | inactive | inactive
CCCCC[C@H](O)/C=C/[C@H]1[C@H](O)CC(=O)[C@@H]1C/C=C\CCCC(=O)O | inactive | – | inactive | – | – | – | – | inactive | inactive
O=C1CC[C@@H](C(=O)O)N1 | inactive | – | inactive | – | – | – | inactive | inactive | inactive
O=C(O)CN1C(=O)c2cccc3cccc(c23)C1=O | inactive | – | inactive | – | – | – | inactive | inactive | inactive
CC(=O)NCCO | inactive | – | inactive | – | – | – | inactive | inactive | inactive
O=C1OC(=O)c2c(Br)c(Br)c(Br)c(Br)c21 | inactive | – | inactive | – | – | – | inactive | – | inactive
CC(=O)OC(C)C[N+](C)(C)C (centres undefined) | – | inactive | inactive | inactive | inactive | inactive | inactive | inactive | inactive
O=C1c2ccccc2C(=O)c2c(O)ccc(O)c21 | inactive | – | inactive | – | – | – | – | – | 38.6 µM (active)
CCCCCCCC(=O)Oc1c(Br)cc(C#N)cc1Br | inactive | – | – | inactive | – | 60.9 µM (active) | inactive | 60.9 µM (active) | –
CN=C(N)NC(=O)Nc1c(C)cccc1C | – | inactive | inactive | inactive | inactive | inactive | – | inactive | inactive
CCCOC(=O)c1c(Cl)c(Cl)c(Cl)c(Cl)c1C(=O)OCCC | inactive | – | inactive | – | – | – | inactive | – | inactive
CCN(Cc1cccc(S(=O)(=O)O)c1)c1ccc(C(=C2C=CC(=[N+](CC)Cc3cccc(S(=O)(=O)O)c3)C=C2)c2ccc(O)cc2S(=O)(=O)[O-])cc1 | – | inactive | – | inactive | – | – | 33.1 µM (active) | 18.6 µM (active) | 29.5 µM (active)
CC(=O)OCC(C)C | – | – | – | inactive | – | – | inactive | inactive | inactive
